This passage reports outcome and Potency results from PubChem BioAssay (Tox21).

Assay [1] is described as follows: qHTS assay to identify small molecule antagonists of the vitamin D receptor (VDR) signaling pathway - cell viability counter screen (AID 743225). Further: nearly all actives have a fitted effect of over 50% in size. The essentials:
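VDR-UAS-bla HEK 293T cells were plated and incubated 4 h at 37C, then dosed with compound plus 3 nM (final) 1-alpha,25-dihydroxyvitamin D3 for 16 h. After the 2 h beta-lactamase read, viability in the same wells was read as CellTiter-Glo luminescence after 30 min at room temperature.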
(qHTS replaces the single test concentration by a dilution series.)

Assay [2] in a line: qHTS assay to identify small molecule agonists of the NFkB signaling pathway - cell viability counter screen (AID 1159515; calls by dose curve; further: series mostly up to about 61 µM; nearly all actives have a fitted effect of over 55% in size). Summed up:
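Cells are seeded (2,000 NFkB-bla ME-180 per well), rested overnight, and dosed with DMSO-dissolved compounds for 5 hr at 37 C. Viability is then read by CellTiter-Glo luminescence after 30 min at room temperature.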

The nature of assay [3]: qHTS assay to identify small molecule agonists of the endoplasmic reticulum stress response signaling pathway (AID 1159516; active means well fitted activation curve with a large enough effect in the signal ratio in the repeat runs, not every such curve was filed as active; the % refers to the signal ratio). Summed up:
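Cells are seeded at 1,500 per well and incubated overnight. Compounds in DMSO are added for 5 hr at 37 C, then beta-lactamase FRET substrate for 2 hr at room temperature, and fluorescence at 460 and 530 nm is measured.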

Assay [4] can be described thus: qHTS assay to identify small molecule agonists of the endoplasmic reticulum stress response signaling pathway - cell viability counter screen (AID 1159517; calls by dose curve;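 further: HeLa cells carrying an ER stress response element beta-lactamase reporter; series mostly up to about 61 µM; nearly all actives have a fitted effect of over 50% in size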). The essentials:
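In parallel with the ESRE reporter read, cytotoxicity was scored by CellTiter-Glo luminescence (30 min, room temperature) on HeLa ESRE-bla cells dosed for 5 hr.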

Assay [5] is described as follows: qHTS assay to identify small molecule antagonists of the retinoid-related orphan receptor gamma (ROR-gamma) signaling pathway - cell viability counter screen (AID 1159520). Further: nearly all actives have a fitted effect of over 50% in size. Summed up: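 Tet-on ROR gamma CHO cells were given compounds for 2 hr, then doxycycline hyclate at 1 uM final, and incubated 16 hr at 37 C. Viability was measured as ATP content by CellTiter-Glo luminescence.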

For assay [6], the target named is Nuclear receptor ROR-gamma (Homo sapiens) (UniProt P51449). The assay is described as follows: qHTS assay to identify small molecule antagonists of the retinoid-related orphan receptor gamma (ROR-gamma) signaling pathway (AID 1159521;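 further: CHO cells with doxycycline inducible ROR-gamma driving an RORE luciferase reporter; top concentration of the series differs between compounds; nearly all actives have a fitted effect of over 50% in size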). Summed up:
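Tet-on ROR-gamma CHO cells with ROR response element-luciferase reporter; compounds added 2 hr before 1 uM doxycycline induction, then 16 hr at 37 C. Antagonism scored as decreased ONE-Glo luminescence.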

Assay [7] can be described thus: qHTS assay to identify small molecule agonists of the AP-1 signaling pathway - cell viability counter screen (AID 1159525; calls by dose curve; further: nearly all actives have a fitted effect of over 55% in size). Summed up:
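Same-well cytotoxicity counter screen of the Tox21 10K library in ME-180 cells. The readout is ATP-dependent luminescence after 5 h compound treatment. Data are normalised to DMSO and tetra n-octyl ammonium bromide controls.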

Assay [8] is described as follows: qHTS assay to identify small molecule agonists of the AP-1 signaling pathway (AID 1159526; calls by dose curve; further: potency means the concentration at half of the fitted maximal effect).
In assay [9] the target is Retinoic acid receptor RXR-alpha (Homo sapiens) (UniProt P19793). The assay is described as follows: qHTS assay to identify small molecule agonists of the RXR signaling pathway (AID 1159527; calls by dose curve; further: nearly all actives have a fitted effect of over 35% in size). The essentials:
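GeneBLAzer RXR-alpha-UAS-bla HEK 293T cells in 2% charcoal-stripped FBS medium were exposed to compounds for 16 hr at 37 C in agonist mode. Beta-lactamase reporter read as 460/530 nm FRET ratio after 2 hr substrate loading.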

The nature of assay [10]: qHTS assay to identify small molecule agonists of the RXR signaling pathway - cell viability counter screen (AID 1159529). The essentials:
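RXR-alpha-UAS-bla HEK 293T cells in medium with 2% charcoal-stripped FBS were pre-incubated 5 hr, then compound-treated 16 hr at 37 C. Viability was read by CellTiter-Glo luminescence in the same wells as the beta-lactamase assay, with tetraoctyl ammonium bromide as positive control.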

Assay [11] in a line: qHTS assay to identify small molecule antagonists of the retinoid acid receptor (RAR) signaling pathway - cell viability counter screen (AID 1159551). Further: nearly all actives have a fitted effect of over 35% in size. Summed up: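 Cells (C3RL4) are plated, incubated overnight, dosed with compound in DMSO, then given retinol at 1 uM final. After 6 h at 37 C, CellTiter-Glo is added and luminescence read following 30 min at room temperature.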

Assay [12] is described as follows: qHTS assay to identify small molecule antagonists of the retinoic acid receptor (RAR) signaling pathway (AID 1159552; further: nearly all actives have a fitted effect of over 50% in size). Summed up: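 Retinol signaling pathway inhibitors screened in C3RL4 RARE-luciferase reporter cells seeded overnight at 37 C, then compounds added with 1 uM (final) retinol as pathway substrate. After 6 hr at 37 C, luciferase luminescence read after 30 min at room temperature.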

Assay [13] can be described thus: qHTS assay to identify small molecule agonists of the retinoic acid receptor (RAR) signaling pathway (AID 1159553). Further: potency means the concentration at half of the fitted maximal effect. The essentials:
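Seed C3RL4 reporter cells at 1,000 per well and incubate overnight at 37 C. Add compounds in DMSO, incubate 6 hr. Add luciferase reagent, wait 30 min at room temperature, read luminescence.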

The nature of assay [14]: qHTS assay to identify small molecule antagonists of the estrogen related receptor (ERR) signaling pathway from Tox21 library - cell viability counter screen (AID 1224834). Further: nearly all actives have a fitted effect of over 30% in size. Summed up:
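ERR cells, 2,000/well; 6 h settle at 37 C/5% CO2; pin-tool compound transfer in DMSO; 17.5 h at 37 C; CellTiter-Fluor, 30 min; fluorescence intensity.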

Assay [15] deals with Luciferin 4-monooxygenase (Photinus pyralis) (UniProt P08659). The assay is described as follows: qHTS assay to identify small molecule inhibitors of firefly luciferase (AID 1224835). Further: nearly all actives have a fitted effect of over 25% in size. Further: potency means the concentration at half of the fitted maximal effect. Summed up: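 Biochemical qHTS: compounds run as interplate titrations against purified firefly enzyme, with D-luciferin and ATP each at its KM concentration. Light output recorded by CCD imaging.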

Assay [16] in a line: qHTS assay to identify small molecule agonists of the constitutive androstane receptor (CAR) signaling pathway - cell viability counter screen (AID 1224836). Further: series mostly up to about 92 µM; nearly all actives have a fitted effect of over 45% in size. Summed up: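 HepG2 cells stably carrying hCAR and a CYP2B6-2.2kb reporter; 15-concentration compounds plus PK11195 (final 0.75 uM), 23 hr at 37 C/5% CO2. Viability read by CellTiter-Fluor fluorescence.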
Assay [17] can be described thus: qHTS assay to identify small molecule antagonists of the constitutive androstane receptor (CAR) signaling pathway - cell viability counter screen (AID 1224837). Further: series mostly up to about 92 µM; nearly all actives have a fitted effect of over 45% in size. The essentials: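 Viability was measured with CellTiter-Fluor in a HepG2 line carrying stably transfected hCAR and a CYP2B6-2.2kb construct. Cells were exposed for 23 hr at 37 C to 15 compound concentrations with 50 nM CITCO as agonist.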

Assay [18] deals with Nuclear receptor subfamily 1 group I member 3 (Homo sapiens) (UniProt Q14994). The assay is described as follows: qHTS assay to identify small molecule antagonists of the constitutive androstane receptor (CAR) signaling pathway (AID 1224838).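 Further: HepG2 cells stably expressing hCAR with CYP2B6 luciferase reporter stimulated by CITCO; nearly all actives have a fitted effect of over 40% in size.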 Summed up: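 Antagonist mode used CITCO at a final 50 nM to activate CAR in human hepatoma HepG2 cells carrying stable hCAR and a 2.2 kb CYP2B6 promoter-luciferase construct. Compounds were tested at 15 concentrations over 24 h, with luminescence as the end point.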

Assay [19] in a line: qHTS assay to identify small molecule antagonists of the estrogen related receptor signaling pathway with the pleiotropic PPARgamma coactivator (PGC) from Tox21 10K library - cell viability counter screen (AID 1224840; active means well fitted cell-killing curve with a large enough effect in the repeat runs, not every such curve was filed as active; further: nearly all actives have a fitted effect of over 40% in size). Summed up:
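Multiplexed viability counter screen in the PGC/ERR cell line: cells treated with DMSO-dissolved compounds for 17.5 hours at 37 C, then viability measured as CellTiter-Fluor fluorescence.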

Assay [20] concerns the target Nuclear receptor subfamily 1 group I member 3 (Homo sapiens) (UniProt Q14994). Put plainly: qHTS assay to identify small molecule agonists of the constitutive androstane receptor (CAR) signaling pathway (AID 1224839). Further: series mostly up to about 92 µM; nearly all actives have a fitted effect of over 15% in size. The essentials:
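HepG2 cells stably co-transfected with hCAR and a CYP2B6-2.2kb luciferase reporter; compounds at 15 concentrations with 0.75 uM PK11195 present. After 24 hr at 37 C, luciferase read by ONE-Glo luminescence.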

Results filed as inconclusive are left out. A number with no mark means an inactive call. Activity calls are given as the source filed them. Unless noted, the call rests on the fitted dose curve; in most records, active means well fitted curve in the direction sought with a large enough effect in the repeat runs; inconclusive means weak or mixed curves; inactive means no such curve, though single readings can be large; an effect the other way counts as inactive or inconclusive.

Luciferin 4-monooxygenase (Photinus pyralis), sequence (P08659 whole entry, looked up): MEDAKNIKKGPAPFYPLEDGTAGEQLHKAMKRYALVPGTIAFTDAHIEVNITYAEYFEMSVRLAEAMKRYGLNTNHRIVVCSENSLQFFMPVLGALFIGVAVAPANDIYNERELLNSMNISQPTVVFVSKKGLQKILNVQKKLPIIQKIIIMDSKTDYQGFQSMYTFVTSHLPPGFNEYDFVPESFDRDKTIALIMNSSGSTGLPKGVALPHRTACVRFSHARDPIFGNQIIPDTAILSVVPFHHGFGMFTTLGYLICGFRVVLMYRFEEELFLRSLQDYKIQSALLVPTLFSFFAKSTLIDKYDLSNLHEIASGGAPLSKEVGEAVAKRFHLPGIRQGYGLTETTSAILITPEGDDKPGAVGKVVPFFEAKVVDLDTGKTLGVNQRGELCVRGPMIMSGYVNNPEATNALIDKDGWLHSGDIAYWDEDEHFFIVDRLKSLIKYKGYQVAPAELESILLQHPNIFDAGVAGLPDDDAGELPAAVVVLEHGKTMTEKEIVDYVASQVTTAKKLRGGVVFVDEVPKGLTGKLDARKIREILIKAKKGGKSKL
Nuclear receptor subfamily 1 group I member 3 (Homo sapiens), sequence (Q14994 whole entry, looked up): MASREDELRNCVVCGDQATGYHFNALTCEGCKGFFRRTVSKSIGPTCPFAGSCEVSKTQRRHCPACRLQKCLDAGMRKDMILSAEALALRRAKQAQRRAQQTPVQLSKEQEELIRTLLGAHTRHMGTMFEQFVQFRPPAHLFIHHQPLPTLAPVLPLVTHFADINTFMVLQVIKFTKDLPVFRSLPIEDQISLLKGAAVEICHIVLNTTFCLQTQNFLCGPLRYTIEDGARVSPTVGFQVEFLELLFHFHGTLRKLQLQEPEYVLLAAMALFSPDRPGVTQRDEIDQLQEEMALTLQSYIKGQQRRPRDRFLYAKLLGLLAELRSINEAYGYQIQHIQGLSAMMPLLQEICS
Retinoic acid receptor RXR-alpha (Homo sapiens), sequence (P19793 whole entry, looked up): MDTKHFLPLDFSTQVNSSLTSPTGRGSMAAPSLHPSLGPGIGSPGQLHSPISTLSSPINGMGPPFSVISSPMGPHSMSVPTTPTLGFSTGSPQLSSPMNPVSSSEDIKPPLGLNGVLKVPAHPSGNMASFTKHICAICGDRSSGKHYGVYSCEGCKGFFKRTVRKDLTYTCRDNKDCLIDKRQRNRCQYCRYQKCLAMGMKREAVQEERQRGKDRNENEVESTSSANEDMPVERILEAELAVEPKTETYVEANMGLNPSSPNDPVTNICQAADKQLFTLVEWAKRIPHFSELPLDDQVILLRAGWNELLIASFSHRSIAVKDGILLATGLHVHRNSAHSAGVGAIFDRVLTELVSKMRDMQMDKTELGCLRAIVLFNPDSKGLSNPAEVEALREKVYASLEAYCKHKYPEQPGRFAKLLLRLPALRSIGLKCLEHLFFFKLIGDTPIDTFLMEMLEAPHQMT

On to `CCOC(=O)CN1CCCC1=O`, for which the call in assay [1], in [2], in assay [4], in assay [5], in assay [6] and in [7] was inactive. Also, the result in assay [11], in assay [12], in assay [14], in [16], in assay [17] and in assay [18] was inactive. Also, in assay [19], the call was inactive. For the same compound, the Potency result in assay [3], in [8], in assay [9], in assay [10], in [13] and in assay [15] was “inactive” in each case.
For `CCCCCCCCCCCCCCCC/C=C/C1CC(=O)OC1=O` (configuration not stated), the compound was classed as inactive in [1], in assay [2], in assay [4], in assay [5], in assay [6] and in [7]. Also, the result in assay [11], in [12], in [14], in assay [16], in [17] and in [19] was inactive. Also, the Potency entry in [3], in assay [9], in [10], in assay [13] and in assay [15] was “inactive” each time. In addition, in [8], the Potency is 16.9 µM (active).
`COc1cc(S(N)(=O)=O)cc(C(=O)O)c1OC`: the compound was called inactive in [2], in assay [4], in [5], in assay [6], in assay [7] and in [11]. Moreover, the compound was called inactive in [12], in [14], in [16], in assay [17] and in assay [19]. The Potency result in assay [3], in [8], in assay [9], in assay [10], in assay [13] and in assay [15] was “inactive” throughout.
Take `Cc1cccc(N)n1`: the compound was called inactive in assay [2], in assay [4], in assay [5], in assay [6], in [7] and in [11]. For the same compound, the compound was classed as inactive in assay [12], in assay [14], in assay [17] and in assay [19]. The Potency result in assay [3], in [8], in assay [9], in assay [10], in [13] and in assay [15] was “inactive” throughout.
With `CCN(CC)CC`, the result in assay [1], in [2], in assay [4], in [5], in assay [6] and in [7] was inactive. Further, the call in assay [11], in assay [12], in assay [14], in assay [17], in assay [18] and in [19] was inactive. Also, the Potency entry in assay [3], in assay [8], in assay [9], in assay [10], in [13] and in assay [15] was “inactive” each time. Also, the Potency entry in assay [20] was “inactive”.
As to `C=CC(C)(CCC=C(C)C)OC(=O)C(C)C` (configuration not stated), the compound was called inactive in assay [2], in assay [4], in assay [5], in [6], in assay [7] and in [11]. For the same compound, the call in assay [12], in assay [14], in [17] and in [19] was inactive. The Potency entry in assay [3], in [8], in assay [9], in [10], in assay [13] and in [15] was “inactive” each time.
For the compound `COc1ccc2cc(CCC(C)=O)ccc2c1`, the compound was classed as inactive in assay [1], in [2], in [4], in assay [5], in assay [6] and in [7]. Further, the compound was called inactive in assay [11], in assay [12], in assay [14], in assay [16], in [17] and in [19]. Besides, the Potency result in assay [3], in assay [8], in [9] and in [10] was “inactive” throughout. For the same compound, the figures for the Potency in assay [13] and in [15] were 3.35 µM (active) and 13.8 µM (active), respectively.
For `NC(=O)CC[C@@H](N)C(=O)O`, the compound was classed as inactive in [1], in [2], in assay [4], in [5], in assay [6] and in assay [7]. Also, the compound was called inactive in assay [11], in assay [12], in assay [14], in assay [16], in assay [17] and in [19]. Besides, the Potency entry in assay [3], in assay [8], in assay [9], in [10], in assay [13] and in [15] was “inactive” each time. The Potency entry in [20] is “inactive”.
